Pf Dd2 growth = blocks in vitro growth of P. falciparum Dd2. 120,000 compounds, 4.3% hits. AID 1347417. P. falciparum Dd2 growth, SYBR Green, 72 h. Potency, µM (doses to about 28.9 µM), most hits filed as inhibitors; active = well fitted inhibition curve with a large enough effect; also: nearly all actives have a fitted effect of over 65% in size
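Infected erythrocytes (Dd2, 0.3% parasitemia, 2.5% hematocrit final) are added to compound in RPMI-1640/Albumax II medium, grown 72 h at 37C in low oxygen, then lysed with saponin/Triton-X containing SYBR Green and read by fluorescence.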
Hits are given with their value; - = inactive; [ ] = dose if it differs, or a comment. The entries come from a sample that favours hits as a whole.

SMILES | Pf Dd2 growth
O=c1c(N2CCc3ccccc3C2)csc2ccccc12 | -
CCOc1ccccc1C1NC(=O)N(CC(=O)Nc2ccc(C(C)=O)cc2)C2=C1C(=O)OC2 (stereo unspecified) | -
Cc1ccc(C)c(N2CCN(C(=O)C(CC(C)C)NS(=O)(=O)c3ccc4nc(C)sc4c3)CC2)c1 (stereo unspecified) | 7.9µM
O=c1oc2ccc(Br)cc2cc1-c1csc(-c2ccccc2)n1 | -
O=C1C2=C(Nc3ccccc3SC2c2ccc(Cl)c(Cl)c2)c2ccccc21 (stereo unspecified) | 3.55µM
O=C(NCC1Cn2cccc2C(=O)N1Cc1ccccc1)NC1CCCC1 (stereo unspecified) | -
c1ccc(Cn2nc(Cn3cncn3)nc2C2CCCCn3nnnc32)cc1 (stereo unspecified) | -
O=C(Nc1ccc2nc(SCC(=O)N3CCCC3)sc2c1)c1ccccc1 | -
O=S(=O)(c1ccccc1)c1nc(-c2ccc(F)cc2)oc1NCc1ccccc1 | -
Cn1cnnc1CC1CCCN(C(=O)c2ccccc2)C1 (stereo unspecified) | -
CC(C)NC(=O)N(C1CC1)C1CCOC2(CCN(C(=O)c3n[nH]c4ccccc34)CC2)C1 (stereo unspecified) | -
COc1cccc(NCc2nnc3n2CCCCC3)c1 | -
CCCCN(CCCC)C1=C(C(=O)c2ccccc2)N(CC)S(=O)(=O)c2ccccc21 | -
COC(=O)c1ccc2nc(C[C@@H]3C[C@@H](C(C)C)[C@H](CNCc4ccccc4F)C=C3C)[nH]c2c1 | 4.47µM
CC(C)c1noc(CN2CCCC(c3nccn3Cc3ccccc3)C2)n1 (stereo unspecified) | -
Cc1noc(C)c1-c1cc(-c2ccccc2O)cn2cncc12 | 14.1µM
CN1c2cc(C(=O)NCc3cccc(Cl)c3)ccc2C(=O)N2CCCCCC21 (stereo unspecified) | -
Cc1ccc(CN2CC[C@H](c3nnc(Cc4ccccc4)o3)C2)cc1 | -
CC(=O)Nc1ccc(C2(C(=O)NCc3ccc(F)cc3F)CCCCC2)cc1 | -
COc1cccc(CN2CCC(C(Cc3ccccc3F)N(C)C(=O)c3cccs3)CC2)c1O (stereo unspecified) | -
c1ccc(O[C@H]2COCCN(C3CCOCC3)C2)cc1 | -
O=C(Nc1cccc(F)c1)C1CCN(S(=O)(=O)c2ccc3[nH]c4c(c3c2)CCCCC4)CC1 | 11µM
COc1ccccc1C(=O)N1CC(Oc2ccc(F)c(F)c2)C1 | -
O=C(CCc1cc2n(n1)CCCNC2)Nc1ccc(-n2cncn2)cc1 | -
Clc1ccc2nc(-c3ccc(N4CCOCC4)cc3)c(Nc3ccccc3)n2c1 | -
SMILES | Pf Dd2 growth
COCCNC(=O)c1cc(-c2ccc(OC)cc2)nc2c1c(C)nn2-c1ccccc1 | -
Cc1ccc(OCc2nc(C3CCCN3)no2)cc1 (stereo unspecified) | -
CC(C)(C)C1CCc2c(sc(NC(=O)C3c4ccccc4Oc4ccccc43)c2C(N)=O)C1 (stereo unspecified) | 13µM
Cc1c(-c2ccc(F)cc2)[nH]c2ccc(CNCc3cnn(C)c3)cc12 | -
COc1ccc2nc([C@H]3CCN(C(C)C)C3)[nH]c2c1 | 32µM
Cn1nc(C(=O)N2CCCCCCNC(=O)CC2)c2ccccc21 | -
COc1ccc(C(=O)N2CCC3(CC2)NC(=O)N(Cc2ccc(F)cc2)C3=O)c(C)c1 | -
Cc1ccccc1Nc1c(-c2ccc(Cl)s2)nc2c(C)cccn12 | -
Cn1nc2n(c1=O)CCC(NC(=O)CCC1CCCCC1)CC2 (stereo unspecified) | -
Cc1cc(NC(=O)CN2C(=O)NC(c3ccc(Cl)cc3)C3=C2COC3=O)ccc1Br (stereo unspecified) | -
O=C(NCC12CCCN1CCC2)c1ccc(C2CCNC2)cc1 (stereo unspecified) | -
CCC(=O)N(C1CCOCC1)C1CCN(Cc2ccc(C(F)(F)F)cc2)CC1 | -
CCCS(=O)(=O)N1CCC2(CC1)CC1C(=O)NCCN1C2 (stereo unspecified) | -
Cc1cc2nc3n(c(=O)c2n1CC(=O)NC(C)CCc1ccccc1)CCCCC3 (stereo unspecified) | -
COc1cccc(CNC(=O)c2ccc3oc(=O)n(Cc4ccccc4)c3c2)c1 | -
CCCN1CCC2(CCN([S+](=O)([O-])c3cccc(C(F)(F)F)c3)CC2)Oc2ccccc21 | -
CCOC(=O)N1CCc2c(sc3c2c(=O)n(Cc2ccccc2)c(=O)n3Cc2c(F)cccc2Cl)C1 | 3.2µM
CCn1nccc1C(=O)N1CCc2nnc([C@@H]3C[C@@H](O)CN3C(C)C)n2CC1 | -
COc1cc(CN2CCc3nc(N4CCN(c5ncccn5)CC4)ncc3C2)cc(OC)c1OC | 7.9µM
COc1ccc(C2Cn3nnc(-c4nc(-c5cccc(C(F)(F)F)c5)no4)c3CO2)cc1 (stereo unspecified) | -
N#Cc1ccc(CN2C[C@@H](CO)[C@H](NC(=O)c3ccccc3)C2)cc1 | -
O=C1COC[C@H]([C@H](O)c2ccc(NC(=O)c3ccnc(Cl)c3)cc2)N1 | -
COC(=O)[C@@H]1Cc2c([nH]c3ccccc23)[C@H]2C[C@@H](N3CCOCC3)C[C@@H](c3ccc(F)cc3)N21 | -
O=C(N[C@@H]1CN(Cc2cc(F)cc(F)c2)C[C@H]1CO)c1ccccc1 | 10µM
COCCNC(=O)[C@@H]1C[C@@H](O)CN1C1CCN(C(=O)c2cc(F)ccc2F)CC1 | -
COc1ccccc1NC(=O)c1c(NCc2sccc2C)sc2c1CCCCC2 | 11µM

Bioassay records deposited in PubChem by National Center for Advancing Translational Sciences (NCATS).
